Paper PMC5540273 (PLoS ONE, 2017)

Tested on: CSNK1A1L
Conditions: concentration: 1 μM, replicates: in singlicate; n = 1
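Further: KINOMEscan kinase panel screen.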

SMILES | %Inh
CCc1nc(-c2cccc(C)c2)c(-c2ccncc2)s1 | 12%
COc1cc(OC)cc(-c2cc3cnc(N)nc3nc2NC(=O)NC(C)(C)C)c1 | 0%
Nc1ncnc2c1ncn2-c1cccc(F)c1 [SKF-97560] | 0%
COc1cc2ncn(-c3cc(OCc4ccncc4)c(C(N)=O)s3)c2cc1OC [GSK336313] | 2%
Fc1cccc(CSc2nnc(-c3ccc4c(c3)CCO4)o2)c1 | 11%
CCC(=O)c1c(-c2ccccc2)c2cc(Cl)ccc2c(=O)n1Cc1cc(S(C)(=O)=O)n(CCC(C)(C)O)n1 | 0%
CCn1c(-c2ccoc2)nc2cnccc21 [SB-733887] | 0%
CCc1ccc(-c2ccc3c(c2)-c2nn(C)cc2S(=O)(=O)N3C)cc1 | 0%
COc1ccc(-c2coc3ccc(-c4nnc(SCc5cccc(C#N)c5)o4)cc23)cc1 | 7%
COC(=O)c1c(-c2ccccc2)c2cc(C)ccc2c(=O)n1Cc1ccccc1 | 0%
Cl.NS(=O)(=O)c1cccc(Nc2cc(-c3ccc(F)cc3)n[nH]2)c1 [GW824645] | 0%
COC(=O)c1c(-c2ccccc2)c2cc(Br)ccc2c(=O)n1Cc1ccc(NC(=O)CCC(=O)O)cc1 | 18%
COc1ccc(CNC(=O)NC2CCN(c3ccnc(Nc4ccc(F)cc4)n3)C2)cc1 (centres unmarked) [GSK1379706] | 12%
CCS(=O)(=O)c1ccc(OC)c(Nc2ncc(-c3ccc(F)cc3)o2)c1.Cl [GW591947] | 0%
Cc1nn2c(=O)cc(N3CCOCC3)nc2n1Cc1cccc(Cl)c1Cl [GSK2342769] | 22%
CCS(=O)c1ccc(-c2coc3ccc(-c4nnc(C)o4)cc23)cc1 (centres unmarked) | 0%
COc1cc(Nc2nccc(N3CCC(NC(=O)C(C)c4ccc(Cl)cc4)C3)n2)cc(OC)c1OC (centres unmarked) [GSK1379757] | 0%
COc1cc2ncn(-c3cc(OCc4ccncc4Br)c(C(N)=O)s3)c2cc1OC [GW854278] | 10%
Cl.c1ccc(Cn2cnc3cc(Nc4ncnc5ccccc45)ccc32)cc1 [GW272142] | 11%

SMILES | %Inh
CCC(=O)c1c(-c2ccccc2)c2cc(Cl)ccc2c(=O)n1Cc1cc(C(=O)NC2CC2)n(C)n1 | 0%
Nc1nccc2scc(-c3ccc4c(c3)CCN4C(=O)Cc3ccccc3)c12 [GSK2576924] | 0%
COc1ccc(-c2cc3c(C)nc(N)nc3n([C@H]3CC[C@H](O)CC3)c2=O)cn1 | 0%
Nc1nc(-c2ccccc2F)c(-c2ccnc3ccccc23)s1 [GW560459] | 7%
COc1cccc(C2=C(N(C)c3ccccc3)C(=O)NC2=O)c1 [SB-334865] | 1%
CCn1c(-c2nonc2N)nc2ccccc21 [SB-693162/GW549034] | 0%
COc1cc2nccc(Nc3ccc(OCc4ccc(NC(C)=O)cc4)cc3)c2cc1OC.Cl [GW440135] | 15%
Cc1ccc(Oc2ccc(Nc3ncnc4cc[nH]c34)cc2C)cn1 | 11%
O=C(Nc1n[nH]c2cc(-c3ccccc3F)ccc12)C1CC1 [SB-733371] | 15%
O=C1NC(=O)C(c2ccccc2)=C1Nc1cccc(O)c1 [SB-390534] | 8%
COc1ccc(-c2cc3c(C)nc(N)nc3n([C@H]3CC[C@H](OCCO)CC3)c2=O)cn1 | 0%
Cn1c(=O)c(F)c(Nc2ccc(I)cc2F)c2c(=O)n(OC[C@H](O)CO)cnc21 | 0%
Nc1n[nH]c2ncc(-c3ccccc3)cc12 [SB-517081] | 9%
CCC(=O)c1c(-c2ccccc2)c2cc(Cl)ccc2c(=O)n1Cc1cc(S(C)(=O)=O)n(CC(N)=O)n1 | 0%
Nc1ncnc2c1ncn2-c1ccc(Cl)cc1 [AH2635] | 12%
Cc1nnc(-c2ccc3ncn(-c4ccc(S(C)=O)cc4)c3c2)o1 (centres unmarked) | 14%
COc1cc2ncn(-c3cc(OCc4ccc(S(C)(=O)=O)cc4)c(C(N)=O)s3)c2cc1OC [GW869979] | 0%
CCC(=O)c1c(-c2ccccc2)c2cc(Cl)ccc2c(=O)n1Cc1ccc(C(=O)O)cc1 | 1%

Tested on: CSNK1A1
Conditions: concentration: 1 μM, replicates: in singlicate; n = 1

SMILES | %Inh
CCc1nc(-c2cccc(C)c2)c(-c2ccncc2)s1 | 58%
COc1cc(OC)cc(-c2cc3cnc(N)nc3nc2NC(=O)NC(C)(C)C)c1 | 36%
Nc1ncnc2c1ncn2-c1cccc(F)c1 [SKF-97560] | 16%
COc1cc2ncn(-c3cc(OCc4ccncc4)c(C(N)=O)s3)c2cc1OC [GSK336313] | 0%
Fc1cccc(CSc2nnc(-c3ccc4c(c3)CCO4)o2)c1 | 8%
CCC(=O)c1c(-c2ccccc2)c2cc(Cl)ccc2c(=O)n1Cc1cc(S(C)(=O)=O)n(CCC(C)(C)O)n1 | 31%
CCn1c(-c2ccoc2)nc2cnccc21 [SB-733887] | 0%
CCc1ccc(-c2ccc3c(c2)-c2nn(C)cc2S(=O)(=O)N3C)cc1 | 2%
COc1ccc(-c2coc3ccc(-c4nnc(SCc5cccc(C#N)c5)o4)cc23)cc1 | 10%
COC(=O)c1c(-c2ccccc2)c2cc(C)ccc2c(=O)n1Cc1ccccc1 | 0%
Cl.NS(=O)(=O)c1cccc(Nc2cc(-c3ccc(F)cc3)n[nH]2)c1 [GW824645] | 3%
COC(=O)c1c(-c2ccccc2)c2cc(Br)ccc2c(=O)n1Cc1ccc(NC(=O)CCC(=O)O)cc1 | 16%
COc1ccc(CNC(=O)NC2CCN(c3ccnc(Nc4ccc(F)cc4)n3)C2)cc1 (centres unmarked) [GSK1379706] | 25%
CCS(=O)(=O)c1ccc(OC)c(Nc2ncc(-c3ccc(F)cc3)o2)c1.Cl [GW591947] | 0%
Cc1nn2c(=O)cc(N3CCOCC3)nc2n1Cc1cccc(Cl)c1Cl [GSK2342769] | 0%
CCS(=O)c1ccc(-c2coc3ccc(-c4nnc(C)o4)cc23)cc1 (centres unmarked) | 1%
COc1cc(Nc2nccc(N3CCC(NC(=O)C(C)c4ccc(Cl)cc4)C3)n2)cc(OC)c1OC (centres unmarked) [GSK1379757] | 0%
COc1cc2ncn(-c3cc(OCc4ccncc4Br)c(C(N)=O)s3)c2cc1OC [GW854278] | 0%
Cl.c1ccc(Cn2cnc3cc(Nc4ncnc5ccccc45)ccc32)cc1 [GW272142] | 0%

SMILES | %Inh
CCC(=O)c1c(-c2ccccc2)c2cc(Cl)ccc2c(=O)n1Cc1cc(C(=O)NC2CC2)n(C)n1 | 11%
Nc1nccc2scc(-c3ccc4c(c3)CCN4C(=O)Cc3ccccc3)c12 [GSK2576924] | 0%
COc1ccc(-c2cc3c(C)nc(N)nc3n([C@H]3CC[C@H](O)CC3)c2=O)cn1 | 13%
Nc1nc(-c2ccccc2F)c(-c2ccnc3ccccc23)s1 [GW560459] | 72%
COc1cccc(C2=C(N(C)c3ccccc3)C(=O)NC2=O)c1 [SB-334865] | 0%
CCn1c(-c2nonc2N)nc2ccccc21 [SB-693162/GW549034] | 6%
COc1cc2nccc(Nc3ccc(OCc4ccc(NC(C)=O)cc4)cc3)c2cc1OC.Cl [GW440135] | 0%
Cc1ccc(Oc2ccc(Nc3ncnc4cc[nH]c34)cc2C)cn1 | 8%
O=C(Nc1n[nH]c2cc(-c3ccccc3F)ccc12)C1CC1 [SB-733371] | 0%
O=C1NC(=O)C(c2ccccc2)=C1Nc1cccc(O)c1 [SB-390534] | 19%
COc1ccc(-c2cc3c(C)nc(N)nc3n([C@H]3CC[C@H](OCCO)CC3)c2=O)cn1 | 24%
Cn1c(=O)c(F)c(Nc2ccc(I)cc2F)c2c(=O)n(OC[C@H](O)CO)cnc21 | 36%
Nc1n[nH]c2ncc(-c3ccccc3)cc12 [SB-517081] | 0%
CCC(=O)c1c(-c2ccccc2)c2cc(Cl)ccc2c(=O)n1Cc1cc(S(C)(=O)=O)n(CC(N)=O)n1 | 0%
Nc1ncnc2c1ncn2-c1ccc(Cl)cc1 [AH2635] | 0%
Cc1nnc(-c2ccc3ncn(-c4ccc(S(C)=O)cc4)c3c2)o1 (centres unmarked) | 0%
COc1cc2ncn(-c3cc(OCc4ccc(S(C)(=O)=O)cc4)c(C(N)=O)s3)c2cc1OC [GW869979] | 0%
CCC(=O)c1c(-c2ccccc2)c2cc(Cl)ccc2c(=O)n1Cc1ccc(C(=O)O)cc1 | 0%
